Reference: PubChem BioAssay AID588405 (Sanford-Burnham Center for Chemical Genomics, 2011)
Out of some 360,000 compounds screened, about 6,200 (1.7%) were called active. The sample holds actives, similar compounds and a random draw of the others, so the mix is not that of the screen.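 Rule for the calls: active = inhibition of at least 50% at 20 µM; inactive = the rest.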

Assay: Peg3 promoter-driven luciferase inhibitors, primary screen, cell-based, HeLa, luciferase luminescence (AID 588405)
Conditions: HeLa PEG-Prom luciferase reporter, overnight, at 20 µM, hits give high values

| Compound | inhibition |
| --- | --- |
| Cc1ccc(-c2cnc(C(O)c3cc(Cl)cc(Cl)c3)[nH]2)cc1 (stereo unspecified) | 37.2% (inactive) |
| O=C(Nc1cccc(-c2cscn2)c1)C1CCN(Cc2ccsc2)CC1 | 5.06% (inactive) |
| CCOC(=O)c1ccc(NC(=O)CNC(=O)c2ccco2)cc1 | 102% (active) |
| CCCNC(=O)C1(C)CCN(Cc2ccc(Cl)c(Cl)c2)C1 (stereo unspecified) | 1.28% (inactive) |
| COc1ccc(C(c2nnnn2C2CCCC2)N2CCN(C/C=C/c3ccccc3)CC2)cc1 (stereo unspecified) | -2% (inactive) |
| CC(=O)c1ccc(Nc2nc(C(N)c3ccccc3)cs2)cc1 (stereo unspecified) | -58.5% (inactive) |
| Cc1cc(C)cc(NS(=O)(=O)Cc2ccccc2)c1 | -13.5% (inactive) |
| CC(CN1CCCCC1)OC(=O)c1ccccc1Cl (stereo unspecified) | -5.2% (inactive) |
| CC(C)Cn1cc(-c2cncc3nccn23)cn1 | 5.62% (inactive) |
| COC(C[C@@H]1O[C@@H]1C(=O)[C@@H](C)OCc1ccccc1)OC | 7.4% (inactive) |
| N/C(=N/O)c1cccn1Cc1ccccc1[N+](=O)[O-] | 3.69% (inactive) |
| CC(NC(=O)Nc1ccccc1)C(c1cccs1)N1CCN(c2ccccc2)CC1 (stereo unspecified) | 66.2% (active) |
| CC(C)C[C@H](CO)Nc1nc(N(C)c2cccc(Cl)c2)c2ncn(C(C)C)c2n1 | 12.4% (inactive) |
| CC(C)NC(=O)Nc1ccc2c(c1)C(=O)N([C@H](C)CO)C[C@H](C)[C@@H](CN(C)Cc1ccc(C(F)(F)F)cc1)OCCCC[C@@H](C)O2 | 12.5% (inactive) |
| CCN(CCN(C)C)C(=O)c1ccc2nc(C)c(N(C)C(=O)CCc3ccccc3)n2c1 | -8.8% (inactive) |
| CCc1nc2ccc(C(=O)N3CCC(O)(Cc4ccccc4)CC3)cn2c1N(C)C(=O)Cc1ccccc1 | 4.95% (inactive) |
| CCc1ccc2c(c1)NC(=O)C2(C)Cc1ccc(OC(F)(F)F)cc1 (stereo unspecified) | 32.7% (inactive) |
| c1c2c(cc3sc(N4CCCCC4)nc13)OCCO2 | 80.5% (active) |
| COc1ccc(-c2csc3ncnc(N4CCN(S(=O)(=O)c5ccccc5C#N)CC4)c23)cc1 | 33.6% (inactive) |

| Compound | inhibition |
| --- | --- |
| CCN(CC)CCOc1ccc2c(c1)C(=NNC(=O)c1ccccn1)c1cc(OCCN(CC)CC)ccc1-2 | 109% (active) |
| Nc1cccc(S(=O)(=O)Nc2ccc(SC(F)F)cc2)c1 | 8.83% (inactive) |
| CCc1nc2c(OCc3cccc(OC)c3)cccn2c1N(C)C(=O)C(C)C | 17.8% (inactive) |
| OC[C@@H]1CN(Cc2cccs2)C[C@H](n2cnc3c(Nc4ccccc4)ncnc32)O1 | -9.51% (inactive) |
| Cc1nc(SCC(=O)Nc2cc(C)on2)c2c(C)c(C)sc2n1 | 73.6% (active) |
| O=S1(=O)CC(N2CCC(Cc3ccccc3)CC2)CN1Cc1ccccc1 (stereo unspecified) | -15.6% (inactive) |
| O=C(NCCN1CCOCC1)c1ccccc1N1C(=O)[C@@H]2Cc3c([nH]c4ccccc34)C(c3cccc(Cl)c3)N2C1=O (stereo partly specified) | 20.3% (inactive) |
| COc1ccc2sc(-c3ccc(S(C)(=O)=O)cc3)c(-c3ccc(C(N)=O)cc3)c2c1 | 3.59% (inactive) |
| CC(Oc1ccc(Br)cc1)C(=O)NC1CCCCCC1 (stereo unspecified) | -67% (inactive) |
| Cc1ccccc1Cn1c(C)c(C(=O)NCc2cccc(C(F)(F)F)c2)sc1=O | -0.27% (inactive) |
| S=C(NCCCc1ccccc1)Nc1ccc(Br)cc1 | 5.05% (inactive) |
| COC(=O)[C@@H]1C[C@@]2(O)[C@H](O)[C@H](O)[C@H](O)C[C@H]2N1Cc1ccc(C(C)(C)C)cc1 | 2.16% (inactive) |
| Cc1ccc(C)c(C(O)c2ncc(-c3cccc4ccccc34)[nH]2)c1 (stereo unspecified) | 17.3% (inactive) |
| COC(=O)c1ccc(OCC(=O)NC(C)(C)C)cc1 | -42.5% (inactive) |
| CSc1nnc(NC(=O)c2nc(S(=O)(=O)Cc3ccc(C)cc3)ncc2Cl)s1 | 103% (active) |
| Cc1cccc2sc(N(CCCN(C)C)C(=O)CCS(=O)(=O)c3ccccc3)nc12 | 100% (active) |
| CCOC(=O)C1CCCN(C(=O)c2ccc(N(C)C)cc2)CC1 (stereo unspecified) | -7.67% (inactive) |
| CCc1nc2ccc(C(=O)NC3CCN(Cc4ccccc4)CC3)cn2c1N(C)CCN1CCOCC1 | -22.2% (inactive) |
| CC(C)CCN1CCN(Cc2cn[nH]c2C2CCCCC2)CC1CCO (stereo unspecified) | 8.83% (inactive) |

| Compound | inhibition |
| --- | --- |
| COc1ccc(CC(=O)Nc2ccc(-c3nnc(-c4ccc(C)cc4)o3)cc2)cc1 | 51.2% (active) |
| CC(C)C1C(=O)N(Cc2cn(CCC3OCCO3)nn2)CCS(=O)(=O)N1Cc1ccc(-c2ccccc2C(F)(F)F)cc1 (stereo unspecified) | 12.5% (inactive) |
| Cc1ccc(NN=C2C(=O)OC(C)(C)OC2=O)c(C)c1 | -290% (inactive) |
| Cc1nnc(SCC(=O)N2c3ccccc3C(C)(c3ccc(Cl)cc3)CC2(C)C)s1 (stereo unspecified) | 51.1% (active) |
| Fc1ccc(-c2ccc(NCCN3CCOCC3)nn2)cc1 | -96.4% (inactive) |
| COc1cc(C(O)c2nc(-c3cccc(C(=O)O)c3)cs2)ccc1F (stereo unspecified) | -37.1% (inactive) |
| CC12CCC(C(=O)N(NC(=O)c3ccccc3O)C1=O)C2(C)C (stereo unspecified) | 53.1% (active) |
| C#CCCOC(=O)N1C2=NC(C(=O)OC)=C(C(=O)OC)[C@@H]3N(C)c4ccc(OC)cc4[C@]23C[C@H]1C(=O)OC | -3.24% (inactive) |
| COCC(C)n1c(C)cc(C(=O)COc2ccc(C)nc2[N+](=O)[O-])c1C (stereo unspecified) | 43.5% (inactive) |
| O=C(NCC(O)c1nc2ccccc2[nH]1)c1ccc(Br)cc1 (stereo unspecified) | -5.63% (inactive) |
| CCn1c(CC(=O)Nc2ccc(C)cc2)nnc1SCC(=O)Nc1nc(C)cs1 | -10.4% (inactive) |
| O=C(/C=C/[C@H]1O[C@@H](n2ccc(=O)[nH]c2=O)[C@H](O)[C@@H]1O)NCc1ccccn1 | 12.5% (inactive) |
| CCOC(=O)C1=C(CN2CCc3ccccc32)NC(=O)NC1c1ccc(Cl)cc1 (stereo unspecified) | 61.5% (active) |
| CC(C)c1ccc(CC(=O)N2CCC2(C)C(=O)NS(=O)(=O)c2ccc(C(C)(C)C)cc2)cc1 (stereo unspecified) | 11.3% (inactive) |
| O=C(/C(=C/c1cccc(Cl)c1)c1nc2ccccc2[nH]1)c1ccccc1 | 109% (active) |
| COc1ccc(CN(Cc2ccc(OC)cc2)C(=O)c2cccs2)cc1 | 0.72% (inactive) |
| CCN(CC(=O)Nc1c(F)cccc1F)C(=O)c1ccc(S(=O)(=O)N2CCCCC2)cc1 | 3.57% (inactive) |
| Cc1cn([C@H]2C[C@H](O)[C@@H](/C=C/C(=O)NCCCc3ccccc3)O2)c(=O)[nH]c1=O | 9.64% (inactive) |
